Results reported in article PMC4336329 (PLoS ONE, 2015).
Screen size: about 310,000 compounds; about 14,000 (4.5%) showed an effect of 50% or more. Effects have a minus sign here. This excerpt belongs to a sample that is enriched for strong results.

target: human ether-à-go-go-related gene (hERG) potassium channel (human, UniProt Q12809); assay: primary screen, population patch clamp on CHO cells stably expressing hERG; higher = less effect of the substance
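Also: peak tail current of the secondary pulse compared with the same well before compound.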

Chain of human ether-à-go-go-related gene (hERG) potassium channel (Q12809 whole entry, looked up): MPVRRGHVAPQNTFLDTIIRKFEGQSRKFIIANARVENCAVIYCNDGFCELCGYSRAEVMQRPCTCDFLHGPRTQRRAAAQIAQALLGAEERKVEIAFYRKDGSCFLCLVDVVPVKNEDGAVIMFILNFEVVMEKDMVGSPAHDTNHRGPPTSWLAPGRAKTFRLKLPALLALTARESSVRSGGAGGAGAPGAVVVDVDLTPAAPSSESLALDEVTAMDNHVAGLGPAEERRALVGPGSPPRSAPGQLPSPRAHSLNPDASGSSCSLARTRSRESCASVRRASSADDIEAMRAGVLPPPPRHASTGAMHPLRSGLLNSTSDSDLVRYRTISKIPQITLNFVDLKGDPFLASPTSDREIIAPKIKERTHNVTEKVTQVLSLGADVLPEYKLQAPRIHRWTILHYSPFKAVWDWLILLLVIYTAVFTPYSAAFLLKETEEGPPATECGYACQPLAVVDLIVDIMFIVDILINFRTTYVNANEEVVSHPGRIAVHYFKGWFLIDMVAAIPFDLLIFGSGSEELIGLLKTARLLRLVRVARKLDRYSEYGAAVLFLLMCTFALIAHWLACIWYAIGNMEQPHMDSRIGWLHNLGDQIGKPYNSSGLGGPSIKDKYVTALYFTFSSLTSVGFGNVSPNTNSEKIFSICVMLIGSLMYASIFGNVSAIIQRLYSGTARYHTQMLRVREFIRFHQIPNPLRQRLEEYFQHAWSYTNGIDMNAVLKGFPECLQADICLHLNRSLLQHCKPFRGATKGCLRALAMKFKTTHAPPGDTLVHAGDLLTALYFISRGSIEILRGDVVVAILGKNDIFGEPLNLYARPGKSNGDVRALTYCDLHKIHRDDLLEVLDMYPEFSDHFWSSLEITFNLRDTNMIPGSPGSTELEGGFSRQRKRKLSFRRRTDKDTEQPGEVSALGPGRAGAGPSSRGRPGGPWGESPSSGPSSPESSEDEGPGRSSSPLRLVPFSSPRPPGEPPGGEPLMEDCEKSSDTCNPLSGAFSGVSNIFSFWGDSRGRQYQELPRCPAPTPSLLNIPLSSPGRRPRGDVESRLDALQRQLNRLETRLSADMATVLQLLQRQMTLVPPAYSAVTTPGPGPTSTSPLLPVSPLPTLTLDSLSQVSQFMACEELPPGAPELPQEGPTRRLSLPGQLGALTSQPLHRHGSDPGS

Structure (SMILES) | hERG current change (%, negative = inhibition) at 10uM [%]
CCOc1ccc(NC(=O)N2CC=C(n3c(=O)[nH]c4ccccc43)CC2)cc1 | -8.9
COc1ccc(OC)c2[nH]c(=O)c(CCNS(=O)(=O)c3ccc(F)cc3)cc12 | 1.59
O=C1CCN(C(=O)Nc2cccc(Cl)c2)N1 | 14.1
O=C(Nc1ccc2c(c1)OCO2)C(c1ccccc1)N1CCN(C(=O)c2ccco2)CC1 (stereo not shown) | -33.2
COc1ccc(S(=O)(=O)N(C)c2ccc(C(=O)NCc3ccncc3)cc2)cc1 | -18.8
CCc1nnc(NC(=O)CSc2nnc(C(C)NC(=O)c3ccccc3)n2C)s1 (stereo not shown) | 29.3
c1ccc(CNc2ncnc3c2cnn3Cc2ccccc2)cc1 | -22
Cn1cccc1-c1cc(C(=O)N/N=C/c2cccc(O)c2)[nH]n1 | -7.31
COC(=O)c1ccc(CN2CCCC(C(=O)Nc3cccc(-n4cccn4)c3)C2)cc1 (stereo not shown) | -27.4
COc1cc(S(=O)(=O)N(Cc2ccc(C)cc2)Cc2ccco2)ccc1-n1cnnn1 | 2.53
O=C(CN1CCN(Cc2ccccc2)CC1)Nc1cccc(Cl)c1 | -60.7
COc1ccc(C(=O)N=C2SC3CS(=O)(=O)CC3N2Cc2ccccc2)cc1OC (stereo not shown) | 13.3
CCN1CCCC1CNC(=O)C(=O)Nc1ccccc1 (stereo not shown) | -9.35
COCCn1nnnc1C(c1cccs1)N1CCCC(C)C1.Cl (stereo not shown) | 17.9
CC(C)Cn1c(-c2ccco2)nc2c(c(=O)c3ccccc3n2C)c1=O | -59.3
CC(=O)Nc1cc(C(=O)NCc2ccco2)ccc1Sc1ccc(C)cc1 | -17.8
O=[N+]([O-])c1ccc(Sc2cc[n+]([O-])c3ccccc23)c([N+](=O)[O-])c1 | -65.3

Structure (SMILES) | hERG current change (%, negative = inhibition) at 10uM [%]
C#Cc1ccc([C@H]2C=C(C(=O)O)O[C@@H](OCc3ccc(CO)cc3)C2)cc1 | 9.26
CCN(CC)C(=O)Cn1cnc2sc(C(=O)Nc3cc(OC)c(OC)c(OC)c3)c(C)c2c1=O | 14.5
CC(=O)OCC1OC(OCc2cn(C[C@H]3CC[C@@H]([C@@H]4CC[C@H](Cn5cc(COC6OC(COC(C)=O)C(OC(C)=O)C(OC(C)=O)C6OC(C)=O)nn5)O4)O3)nn2)C(OC(C)=O)C(OC(C)=O)C1OC(C)=O (stereo partly shown) | 0.857
Cc1ccc(S(=O)(=O)NC2CCCC2)cc1C | -9.68
O=C(COC(=O)CNS(=O)(=O)c1ccc(F)c(F)c1F)NC1CCCC1 | 4.16
COCCNC(=O)c1cccc(OC2CCN(Cc3ccc(F)cc3OC)CC2)c1 | -23.1
CC(=O)c1ccccc1NC(=O)C1C2CCC(O2)C1C(=O)O (stereo not shown) | 8.81
CCCCCCCCN1[C@@H](CC(=O)O)c2cc(F)ccc2S1(=O)=O | 7.81
CCOC(=O)C1(CCCc2ccccc2)CCN(C(=O)c2cncs2)CC1 | -55
Cn1c(NC(=O)c2cc(Br)ccc2Cl)cc(=O)n(C)c1=O | 1.62
COc1ccc(C(=O)C2CCCN(Cc3ccc4nonc4c3)C2)cc1OC (stereo not shown) | -67.4
CC1(C)CC(=O)C=C(C(=O)N2CCCC(C(=O)c3cccc(Cl)c3)C2)O1 (stereo not shown) | -31
O=C(NCc1cccnc1)c1sc2cc(Cl)ccc2c1Cl | -55.4
COc1cccc(/C=N/NC(=O)c2ccc(N3CCCC3=O)cc2)c1 | -19.8
COc1cccc(NC(=S)NCCc2ccccn2)c1 | 7.98
O=C(CCN1CCN(Cc2ccccc2)CC1)NNC(=O)Cc1ccc(Cl)c(Cl)c1 | -74.7
O=C(/C=C/c1ccc(Cl)cc1)NCCCn1ccnc1 | -55.8
